# High-throughput results: PubChem BioAssay, National Center for Advancing Translational Sciences (NCATS)
# Hits are enriched below; roughly 6.9% of the tested compounds scored in any of these assays.
# KB-V1 MDR tox: qHTS assay for MDR1-selective chemotherapeutics: Primary screen using the drug-selected MDR subline cells KB-V1. KB-V1 MDR cells viability, CellTiter-Glo, 72 h. Potency, µM (series often up to 46.1 µM), usual class: cytotoxic. actives 3.4% (n = 400,000); note: potency is the fitted concentration of half-maximal effect; % is set by controls: 0 for no effect and ±100 for the full control effect; nearly all actives have a fitted effect of over 60% in size
#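 Following 72 h at 37 degrees C with compound, KB-V1 cell viability was read by CellTiter-Glo luminescence, medium being phenol-red-free DMEM plus 10% FBS; concentration-response parameters came from normalized, curve-fitted qHTS data.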
# Giardia killer: Small Molecules that selectively kill Giardia lamblia: qHTS; Giardia lamblia trophozoite viability; activity change, % at 7.66 µM, hits read low; actives 0.15% (n = 340,000); in the data active = activity change below about -80%; inconclusive = between about -30% and that limit;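 note: parasites exposed to compound for two days anaerobically before the ATP read; % is set by controls: 0 for no effect and ±100 for the full control effect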
#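 Anaerobic 48 hrs incubation at 37 deg C of 100 trophozoites/well with test compounds; ATPLite 1-Step luminescence, 15-30 min RT, reports cellular ATP as viability.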
# KB-3-1 cytotox: qHTS assay for MDR1-selective chemotherapeutics: Primary screen using the parental adenocarcinoma cell KB-3-1. KB-3-1 viability, CellTiter-Glo ATP luminescence, 72 h. Potency, µM (doses to about 46.1 µM), actives largely listed as cytotoxic. actives 1.4% (n = 400,000); note: potency is the fitted concentration of half-maximal effect; % is set by controls: 0 for no effect and ±100 for the full control effect; nearly all actives have a fitted effect of over 60% in size
#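 KB-3-1 parental drug-naive adenocarcinoma cells in DMEM/10% FBS, incubated 72 h at 37 C with pin-transferred compounds across a concentration series. Viability by CellTiter-Glo luminescence; concentration-response curves fitted after normalization.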
# SW480 rereplic: A quantitative high throughput screen for small molecules that induce DNA re-replication in SW480 colon adenocarcinoma cells | SW480 DNA re-replication, Hoechst DNA content imaging, 48 h | Potency, µM (doses to about 46.1 µM), inactives show top-dose re-replication activation, actives largely listed as activators | actives 1.8% (n = 340,000); note: potency is the fitted concentration of half-maximal effect; % of control where 0% means no effect; nearly all actives have a fitted effect of over 55% in size
#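 Readout is total intensity of Hoechst-stained nuclei, excited at 405 nm and collected at 500-530 nm. Compound treatment lasted 48 hr at 37 C in 5% CO2 before staining.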
# MCF10A rerep: A quantitative high throughput screen for small molecules that induce DNA re-replication in MCF 10a normal breast cells | actives 2.9% (n = 350,000) | Potency, µM (top dose mostly 46.1 µM), inactives show top-dose activity, positive = re-replication, most hits filed as activators | MCF 10A DNA re-replication, Hoechst nuclear intensity, 48 h | AID 624296, 2012; note: potency is the fitted concentration of half-maximal effect; % of control where 0% means no effect; nearly all actives have a fitted effect of over 50% in size
# ASM inhibitor: Inhibitors of Secretory Acid Sphingomyelinase (S-ASM): qHTS; placental ASM, HMU-PC fluorogenic substrate, 60 min; Sphingomyelin phosphodiesterase (Homo sapiens), P17405; Potency, µM (top dose mostly 57.5 µM), without a hit: top-dose activity change, negative = inhibition, actives largely listed as inhibitors; actives 0.006% (n = 340,000); note: potency is the fitted concentration of half-maximal effect
# Target sequence (P17405 47-631 limits assumed): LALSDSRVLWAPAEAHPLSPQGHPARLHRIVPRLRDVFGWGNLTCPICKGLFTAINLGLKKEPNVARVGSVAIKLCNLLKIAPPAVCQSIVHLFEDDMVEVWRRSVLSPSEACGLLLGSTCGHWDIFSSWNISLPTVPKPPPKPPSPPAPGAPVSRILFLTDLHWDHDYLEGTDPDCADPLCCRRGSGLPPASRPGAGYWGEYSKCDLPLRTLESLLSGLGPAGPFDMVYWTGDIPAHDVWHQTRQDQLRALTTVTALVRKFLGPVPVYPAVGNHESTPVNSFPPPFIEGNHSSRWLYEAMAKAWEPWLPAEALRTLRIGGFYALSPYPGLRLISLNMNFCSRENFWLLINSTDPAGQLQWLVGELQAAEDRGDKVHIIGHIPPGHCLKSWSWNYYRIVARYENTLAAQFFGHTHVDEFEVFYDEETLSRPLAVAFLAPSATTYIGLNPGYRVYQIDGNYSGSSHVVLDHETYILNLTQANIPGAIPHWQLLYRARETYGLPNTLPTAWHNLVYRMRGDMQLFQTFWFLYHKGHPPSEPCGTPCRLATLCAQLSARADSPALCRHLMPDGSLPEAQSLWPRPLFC
#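 Fluorogenic HMU-PC substrate (9 uM final) is turned over by placental ASM in 60 min at 37 C after a 10 min compound preincubation. Reaction ended by alkaline stop (pH 10), with fluorescence read at 386/447 nm.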
# Active calls of the source: *; i = inactive; ? = inconclusive; · = no result shown; ! = not active in a repeat. Unless noted, calls come from the whole dose curve; as a rule, active = well fitted curve in the direction sought with a large enough effect; inconclusive = small, poorly fitted or top-dose-only effect, or another doubt; inactive = no such curve, though single readings can be large; an effect the other way counts as inactive or inconclusive.
SMILES,KB-V1 MDR tox,Giardia killer,KB-3-1 cytotox,SW480 rereplic,MCF10A rerep,ASM inhibitor
CC(NC(=O)CCC(=O)NC(C)c1ccccc1)c1ccccc1 (centres undefined),i,4,i,?,-3%,-1%
Cc1cccc(/C=C2/Sc3ccc(C(=O)NCCN4CCCC4)cc3NC2=O)c1,i,10,i,?,?,-27%
O=C(CN1C(=O)CC(c2ccco2)Sc2ccccc21)Nc1ccc(C(F)(F)F)cc1 (centres undefined),?,·,i,·,·,·
COc1cc(C(=O)Nc2ccc(OCc3cc(=O)n4cccc(C)c4n3)cc2)cc(OC)c1OC,i,·,i,·,·,·
CCOC(=O)Cn1c(S(=O)(=O)Cc2cccc(F)c2)nc(-c2ccccc2)c1-c1ccccc1,21µM*,16,i,?,?,-2%
O=C(/C=C/c1ccc(Br)cc1)N1CCN(c2cccc(C(F)(F)F)c2)CC1,?,2,?,9%,13µM*,-20%
COC(=O)c1c(NC(=O)Cc2coc3cc(C)cc(C)c23)sc2c1CCC2,i,·,i,·,·,·
O=C(CCCSc1nc2ccccc2[nH]1)N1CCN(c2ccccc2)CC1,i,-4,i,10%,10%,0%
CCCS(=O)(=O)c1nc(S(=O)(=O)c2ccc(C)cc2)c(N2CCN(C)CC2)s1,i,-3,i,33%,-2%,0%
CCN(C(=O)COC(=O)c1cc(-c2cccc3ccccc23)nc2ccccc12)C1CCS(=O)(=O)C1 (centres undefined),18µM*,-4,i,11%,4%,30%
COc1ccc(-c2cc(C(F)(F)F)nc(SCC(=O)N3CCOCC3)n2)cc1OC,i,16,i,-5%,?,88%
O=c1c2cn[nH]c2nc(SCc2ccccc2F)n1-c1ccc(Br)cc1,i,8,i,?,18µM*,-25%
COc1cccc(/C=N/n2cnc3cc(C)c(C)cc32)c1OC,?,-8,?,-2%,?,1%
CC(=O)c1ccc(Oc2nc(C)nc3c2oc2ccccc23)cc1,i,·,18µM*,·,·,·
CCOC(=O)C(C)(C)N(Cc1ccc(Cl)cc1)S(=O)(=O)c1ccc(Cl)c([N+](=O)[O-])c1,·,·,·,?,13µM*,·
CC(O)CNc1ncnc2cc(-c3ccc(F)cc3)sc12 (centres undefined),?,-4,i,?,13µM*,235%
Cc1onc(-c2c(Cl)cccc2Cl)c1C(=O)ONC(=O)c1ccccc1,i,-23,i,-24%,0%,4%
CCN(CC)c1ccc(NC(=O)CN2C(=O)c3cccnc3Sc3ccccc32)c(C)c1,i,·,i,·,·,·
c1ccc(-c2cc3c(N4CCN(c5ncccn5)CC4)ncnc3s2)cc1,?,9,i,-45%,?,-1%
Cc1ccc(Cl)c(Nc2ccccc2C(=O)O)c1Cl,i,?,i,-9%,27µM*!,2%
CC(=O)C1CCC2C3CC=C4CC(SC(=N)N)CCC4(C)C3CCC12C (centres undefined),23µM*,-2,?,?,?,-17%
Clc1ccc(/C=N/NC(=Nc2ccccc2)c2ccccn2)c(Cl)c1,?,-1,i,-2%,?,-19%
CC1(C)C(=O)N(c2ccccc2)C1c1ccccc1O (centres undefined),i,-30,?,?,7.3µM*,-2%
COC(=O)[C@@]1(Cc2ccc(F)cc2)[C@H]2c3cc(C(=O)N4CCCC4)n(CCCNc4ncc(C(F)(F)F)cc4Cl)c3C[C@H]2CN1C(=O)c1ccccc1,i,-4,i,?,5.8µM*,0%
Cc1cccc(NC(=O)Cn2nnc(C(=O)NCc3cccs3)c2N)c1,i,·,i,·,·,·
